Laboratory results published in paper PMC5540273 (PLoS ONE, 2017).
Read-outs that look alike come from different tables or passages of the source.

Columns and labels:
FYN = conditions: concentration: 1 μM,replicates: in singlicate; n = 1
GAK = conditions: concentration: 1 μM,replicates: in singlicate; n = 1
GCN2(Kin.Dom.2,S808G) = test system: T1, GCN2(Kin.Dom.2,S808G); conditions: concentration: 1 μM,replicates: in singlicate; n = 1
T1 construct: gene EIF2AK4

GRK1 = conditions: concentration: 1 μM,replicates: in singlicate; n = 1
GRK2 = test system: T2, GRK2; conditions: concentration: 1 μM,replicates: in singlicate; n = 1
T2 construct: gene ADRBK1

GRK3 = test system: T3, GRK3; conditions: concentration: 1 μM,replicates: in singlicate; n = 1
T3 construct: gene ADRBK2

GRK4 = conditions: concentration: 1 μM,replicates: in singlicate; n = 1
GRK7 = conditions: concentration: 1 μM,replicates: in singlicate; n = 1
GSK3A = conditions: concentration: 1 μM,replicates: in singlicate; n = 1
GSK3B = conditions: n = 1
HASPIN = test system: T4, HASPIN; conditions: concentration: 1 μM,replicates: in singlicate; n = 1
T4 construct: gene GSG2

HCK = conditions: concentration: 1 μM,replicates: in singlicate; n = 1
HIPK1 = conditions: concentration: 1 μM,replicates: in singlicate; n = 1
HIPK2 = conditions: concentration: 1 μM,replicates: in singlicate; n = 1
HIPK3 = conditions: concentration: 1 μM,replicates: in singlicate; n = 1
HIPK4 = conditions: concentration: 1 μM,replicates: in singlicate; n = 1
HPK1 = conditions: concentration: 1 μM,replicates: in singlicate; n = 1
HUNK = conditions: concentration: 1 μM,replicates: in singlicate; n = 1
ICK = conditions: concentration: 1 μM,replicates: in singlicate; n = 1
IGF1R = conditions: concentration: 1 μM,replicates: in singlicate; n = 1
[1] = concentration: 1 μM,replicates: in singlicate
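Also: KINOMEscan kinase panel screen.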

With `CCN1CCN(CCCC(=O)Nc2n[nH]c3nc(-c4ccc(O)cc4)c(Br)cc23)CC1` [SB-731579] the “%Inh” value (FYN) was 4%, the “%Inh” value (GAK) was 0% and the “%Inh” value (GCN2(Kin.Dom.2,S808G)) was 0%. For the same compound, the “%Inh” value (GRK1) was 0%, the “%Inh” value (GRK2) was 0% and the “%Inh” value (GRK3) was 25%. The “%Inh” value (GRK4) was 21%, the “%Inh” value (GRK7) was 0% and the “%Inh” value (GSK3A) was 99.5%. For the same compound, the “%Inh” value (GSK3B; 1 µM) was 98.5%, the “%Inh” value (HASPIN) was 0% and the “%Inh” value (HCK) was 0%. For the same compound, the “%Inh” value (HIPK1) was 75%, the “%Inh” value (HIPK2) was 57% and the “%Inh” value (HIPK3) was 0%. The “%Inh” value (HIPK4) was 0%, the “%Inh” value (HPK1) was 8% and the “%Inh” value (HUNK) was 0%. For the same compound, the “%Inh” value (ICK) was 93.3% and the “%Inh” value (IGF1R) was 0%.
For `O=C(Nc1ccccc1)c1cccc(Oc2ccc3nccn3n2)c1`, the “%Inh” value (FYN) was 1%, the “%Inh” value (GAK) was 8% and the “%Inh” value (GCN2(Kin.Dom.2,S808G)) was 0%. The “%Inh” value (GRK1) was 0%, the “%Inh” value (GRK2) was 0% and the “%Inh” value (GRK3) was 26%. For the same compound, the “%Inh” value (GRK4) was 0%, the “%Inh” value (GRK7) was 0% and the “%Inh” value (GSK3A) was 0%. The “%Inh” value (GSK3B; [1]) was 0%, the “%Inh” value (HASPIN) was 15% and the “%Inh” value (HCK) was 15%. The “%Inh” value (HIPK1) was 0%, the “%Inh” value (HIPK2) was 0% and the “%Inh” value (HIPK3) was 0%. For the same compound, the “%Inh” value (HIPK4) was 32%, the “%Inh” value (HPK1) was 0% and the “%Inh” value (HUNK) was 0%. The “%Inh” value (ICK) was 63% and the “%Inh” value (IGF1R) was 0%.
With `O=C(NCC1CC1)c1ccc(-c2cc(C(=O)NC3CC3)ccc2F)cc1` [GW810445] the “%Inh” value (FYN) was 0%, the “%Inh” value (GAK) was 0% and the “%Inh” value (GCN2(Kin.Dom.2,S808G)) was 0%. The “%Inh” value (GRK1) was 1%, the “%Inh” value (GRK2) was 19% and the “%Inh” value (GRK3) was 0%. For the same compound, the “%Inh” value (GRK4) was 0%, the “%Inh” value (GRK7) was 0% and the “%Inh” value (GSK3A) was 0%. The “%Inh” value (GSK3B; [1]) was 0%, the “%Inh” value (HASPIN) was 2% and the “%Inh” value (HCK) was 10%. For the same compound, the “%Inh” value (HIPK1) was 0%, the “%Inh” value (HIPK2) was 0% and the “%Inh” value (HIPK3) was 0%. For the same compound, the “%Inh” value (HIPK4) was 12%, the “%Inh” value (HPK1) was 0% and the “%Inh” value (HUNK) was 56%. For the same compound, the “%Inh” value (ICK) was 0% and the “%Inh” value (IGF1R) was 0%.
In the case of `C[C@@H](Oc1cc(-n2cnc3ccc(-c4ccncc4)cc32)sc1C(N)=O)c1ccccc1Cl` [GSK483724], the “%Inh” value (FYN) is reported as 44%, the “%Inh” value (GAK) is reported as 49% and the “%Inh” value (GCN2(Kin.Dom.2,S808G)) is reported as 0%. The “%Inh” value (GRK1) was 53%, the “%Inh” value (GRK2) was 7% and the “%Inh” value (GRK3) was 32%. For the same compound, the “%Inh” value (GRK4) was 21%, the “%Inh” value (GRK7) was 0% and the “%Inh” value (GSK3A) was 76%. The “%Inh” value (GSK3B; [1]) was 15%, the “%Inh” value (HASPIN) was 87% and the “%Inh” value (HCK) was 0%. For the same compound, the “%Inh” value (HIPK1) was 33%, the “%Inh” value (HIPK2) was 19% and the “%Inh” value (HIPK3) was 59%. For the same compound, the “%Inh” value (HIPK4) was 69%, the “%Inh” value (HPK1) was 64% and the “%Inh” value (HUNK) was 0%. The “%Inh” value (ICK) was 45% and the “%Inh” value (IGF1R) was 19%.
In the case of `NC(=O)c1ccc(-c2cc3ncnc(SCC(=O)O)c3s2)cc1`, the “%Inh” value (FYN) is reported as 0%, the “%Inh” value (GAK) is reported as 45% and the “%Inh” value (GCN2(Kin.Dom.2,S808G)) is reported as 0%. The “%Inh” value (GRK1) was 30%, the “%Inh” value (GRK2) was 0% and the “%Inh” value (GRK3) was 0%. For the same compound, the “%Inh” value (GRK4) was 0%, the “%Inh” value (GRK7) was 0% and the “%Inh” value (GSK3A) was 14%. For the same compound, the “%Inh” value (GSK3B; [1]) was 0%, the “%Inh” value (HASPIN) was 0% and the “%Inh” value (HCK) was 13%. For the same compound, the “%Inh” value (HIPK1) was 94.8%, the “%Inh” value (HIPK2) was 96.1% and the “%Inh” value (HIPK3) was 92%. The “%Inh” value (HIPK4) was 79%, the “%Inh” value (HPK1) was 2% and the “%Inh” value (HUNK) was 0%. For the same compound, the “%Inh” value (ICK) was 10% and the “%Inh” value (IGF1R) was 0%.
`Cn1ccc2ncnc(Oc3ccc(NC(=O)Nc4cccc(C(F)(F)F)c4)c(Cl)c3)c21` was tested, and the “%Inh” value (FYN) was 0%, the “%Inh” value (GAK) was 1% and the “%Inh” value (GCN2(Kin.Dom.2,S808G)) was 21%. The “%Inh” value (GRK1) was 32%, the “%Inh” value (GRK2) was 0% and the “%Inh” value (GRK3) was 0%. The “%Inh” value (GRK4) was 0%, the “%Inh” value (GRK7) was 0% and the “%Inh” value (GSK3A) was 28%. The “%Inh” value (GSK3B; [1]) was 0%, the “%Inh” value (HASPIN) was 0% and the “%Inh” value (HCK) was 47%. For the same compound, the “%Inh” value (HIPK1) was 26%, the “%Inh” value (HIPK2) was 15% and the “%Inh” value (HIPK3) was 0%. For the same compound, the “%Inh” value (HIPK4) was 17%, the “%Inh” value (HPK1) was 39% and the “%Inh” value (HUNK) was 2%. The “%Inh” value (ICK) was 0% and the “%Inh” value (IGF1R) was 0%.
With `CS(=O)(=O)c1cccc(CNc2nc(Nc3ccc4c(c3)[C@@H]3C[C@@H]4CNC3=O)ncc2C(F)(F)F)c1` the “%Inh” value (FYN) was 0%, the “%Inh” value (GAK) was 26% and the “%Inh” value (GCN2(Kin.Dom.2,S808G)) was 57%. For the same compound, the “%Inh” value (GRK1) was 28%, the “%Inh” value (GRK2) was 0% and the “%Inh” value (GRK3) was 0%. For the same compound, the “%Inh” value (GRK4) was 27%, the “%Inh” value (GRK7) was 0% and the “%Inh” value (GSK3A) was 74%. The “%Inh” value (GSK3B; [1]) was 0%, the “%Inh” value (HASPIN) was 0% and the “%Inh” value (HCK) was 0%. For the same compound, the “%Inh” value (HIPK1) was 60%, the “%Inh” value (HIPK2) was 34% and the “%Inh” value (HIPK3) was 7%. For the same compound, the “%Inh” value (HIPK4) was 33%, the “%Inh” value (HPK1) was 86% and the “%Inh” value (HUNK) was 0%. For the same compound, the “%Inh” value (ICK) was 0% and the “%Inh” value (IGF1R) was 89%.
With `Cc1ccc(C(=O)Nc2ccc(Oc3ccc4nc(NC(=O)C5CC5)cn4c3)c(F)c2)c(=O)n1-c1ccccc1` the “%Inh” value (FYN) was 31%, the “%Inh” value (GAK) was 0% and the “%Inh” value (GCN2(Kin.Dom.2,S808G)) was 72%. The “%Inh” value (GRK1) was 0%, the “%Inh” value (GRK2) was 0% and the “%Inh” value (GRK3) was 0%. The “%Inh” value (GRK4) was 13%, the “%Inh” value (GRK7) was 0% and the “%Inh” value (GSK3A) was 39%. For the same compound, the “%Inh” value (GSK3B; [1]) was 0%, the “%Inh” value (HASPIN) was 0% and the “%Inh” value (HCK) was 96.6%. The “%Inh” value (HIPK1) was 29%, the “%Inh” value (HIPK2) was 0% and the “%Inh” value (HIPK3) was 0%. For the same compound, the “%Inh” value (HIPK4) was 72%, the “%Inh” value (HPK1) was 56% and the “%Inh” value (HUNK) was 22%. For the same compound, the “%Inh” value (ICK) was 0% and the “%Inh” value (IGF1R) was 0%.
With `Cn1ccc2ncnc(Oc3ccc(NC(=O)Nc4cnn(C(C)(C)C)c4)c(Cl)c3)c21` the “%Inh” value (FYN) was 0%, the “%Inh” value (GAK) was 0% and the “%Inh” value (GCN2(Kin.Dom.2,S808G)) was 23%. The “%Inh” value (GRK1) was 18%, the “%Inh” value (GRK2) was 2% and the “%Inh” value (GRK3) was 6%. For the same compound, the “%Inh” value (GRK4) was 3%, the “%Inh” value (GRK7) was 0% and the “%Inh” value (GSK3A) was 14%. The “%Inh” value (GSK3B; [1]) was 0%, the “%Inh” value (HASPIN) was 35% and the “%Inh” value (HCK) was 33%. The “%Inh” value (HIPK1) was 26%, the “%Inh” value (HIPK2) was 16% and the “%Inh” value (HIPK3) was 0%. The “%Inh” value (HIPK4) was 1%, the “%Inh” value (HPK1) was 5% and the “%Inh” value (HUNK) was 0%. The “%Inh” value (ICK) was 0% and the “%Inh” value (IGF1R) was 25%.
In the case of `COC(=O)c1cccc(NC(=O)NC2CCN(c3ccnc(Nc4cc(OC)c(OC)c(OC)c4)n3)C2)c1` (centres unmarked) [GSK1379767], the “%Inh” value (FYN) is reported as 9%, the “%Inh” value (GAK) is reported as 27% and the “%Inh” value (GCN2(Kin.Dom.2,S808G)) is reported as 0%. For the same compound, the “%Inh” value (GRK1) was 13%, the “%Inh” value (GRK2) was 0% and the “%Inh” value (GRK3) was 49%. The “%Inh” value (GRK4) was 0%, the “%Inh” value (GRK7) was 0% and the “%Inh” value (GSK3A) was 2%. The “%Inh” value (GSK3B; [1]) was 0%, the “%Inh” value (HASPIN) was 15% and the “%Inh” value (HCK) was 5%. For the same compound, the “%Inh” value (HIPK1) was 0%, the “%Inh” value (HIPK2) was 0% and the “%Inh” value (HIPK3) was 6%. For the same compound, the “%Inh” value (HIPK4) was 0%, the “%Inh” value (HPK1) was 72% and the “%Inh” value (HUNK) was 0%. The “%Inh” value (ICK) was 0% and the “%Inh” value (IGF1R) was 3%.
